# Data taken from PubChem BioAssay AID652039 (The Scripps Research Institute Molecular Screening Center, 2013).
# Screen size: about 370,000 compounds; about 3,300 (0.89%) were called active.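 How the source made its calls: active means activation above the mean of all tested compounds plus 3 SD, computed per campaign excluding outliers beyond control limits (cut at about 13% in these data); inactive means the rest.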 Shown is part of a subset that was picked to be rich in actives.
# Molecular target: Kallikrein-7 (Homo sapiens) (UniProt P49862)
# Sequence (P49862 whole entry, looked up): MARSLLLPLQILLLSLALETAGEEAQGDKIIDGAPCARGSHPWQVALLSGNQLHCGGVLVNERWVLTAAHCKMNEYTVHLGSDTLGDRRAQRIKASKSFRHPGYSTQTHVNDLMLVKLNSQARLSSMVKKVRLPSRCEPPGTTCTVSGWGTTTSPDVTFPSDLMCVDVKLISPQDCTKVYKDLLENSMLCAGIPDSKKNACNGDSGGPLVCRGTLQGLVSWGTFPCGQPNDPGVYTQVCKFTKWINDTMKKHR
# Experiment: activation of human kallikrein-7 proenzyme – biochemical, fluorescence intensity, primary screen (AID 652039)
# Conditions: purified proKLK7, EDANS-DABCYL substrate fluorescence; at 7 µM; hits give high values; 100% is mature enzyme control, 0% vehicle
row,Compound,activation
1,Cc1ccc(-n2c(SCC(=O)Nc3ccc(S(=O)(=O)Nc4nccs4)cc3)nnc2-c2cccnc2)cc1,0.82% (inactive)
2,CCOC(=O)NN1C(=O)c2ccccc2NC1c1ccccc1O (stereo not given),8.02% (inactive)
3,COC(=O)C1(C)NC(c2ccccc2OC)C2C(=O)N(c3ccccc3)C(=O)C21 (stereo not given),0.39% (inactive)
4,Cc1ccc(S(=O)(=O)Nc2ccc(F)c(S(=O)(=O)N3CCOCC3)c2)cc1,-0.78% (inactive)
5,CCC(=O)OCCCN1C(=O)CCC12CCC(c1ccccc1)CC2 (stereo not given),-0.27% (inactive)
6,Cc1nc2ccccc2cc1O,41.8% (active)
7,COc1ccccc1NC(=O)C(C)OC(=O)c1ccc(-n2cnnn2)cc1 (stereo not given),-0.16% (inactive)
8,O=C1NC(c2ccccc2)Oc2ccccc21 (stereo not given),-2.02% (inactive)
9,COc1cccc2oc(CCc3ccccc3)cc(=O)c12,2.15% (inactive)
10,COC(=O)C[C@H]1CC[C@H]2[C@H](COc3ccc(NC(=O)C4CC4)cc3C(=O)N2C)O1,-0.05% (inactive)
11,CCc1c(C)nc2c(OC)cccc2c1Cl,0.96% (inactive)
12,Cc1coc2c1c(C)cc1oc(=O)c(CC(=O)NCC(=O)N[C@H](C(=O)O)C(C)C)c(C)c12,21.3% (active)
13,O=C(COc1cc(Cl)c(Cl)cc1Cl)NC(=O)NC1CCCC1,-0.16% (inactive)
14,COc1cc(NC(=O)c2ccccc2NS(=O)(=O)c2ccc(Cl)s2)cc(OC)c1,0.45% (inactive)
15,Cc1ccsc1-c1cc(C(=O)O)c2c(ccc3ccccc32)n1,12.6% (active)
16,COc1ccc2c(c1)CN1CN(CCc3ccccc3)S(=O)(=O)CC21 (stereo not given),-0.32% (inactive)
17,C=C(C)C1CC23C(=O)C4(C(=O)c5ccccc5)C[C@@]5(C)CCC(CC2C1(C)C)(C4=O)C35OC (stereo not given in full),-0.91% (inactive)
18,COc1ccc(-n2c(SCC(=O)Nc3ccc4cn[nH]c4c3)nnc2-c2cccnc2)cc1,-0.83% (inactive)
19,CC(=O)Nc1nc2ncccn2c1-c1ccc(C(F)(F)F)cc1,17.7% (active)
20,CCN(CC)C(=O)CC[C@H]1CC[C@]2(CCCN(Cc3ccc(Cl)cc3)C2)O1,0.06% (inactive)
